# Anthrax LF inh2 – Bacillus anthracis LF protease inhibitors, primary screen, biochemical, multiplex microsphere, MLPCN library; multiplex microsphere protease cleavage assay; inhibition, % at 10 µM; Lethal factor (Bacillus anthracis), P15917; 0.12% of 360,000 active
# Autofluor counter – compound fluorescence in toxin protease inhibitor counterscreen. compound autofluorescence counterscreen, microsphere flow cytometry; active compounds read high. fluorescence intensity (test concentration not listed). 3.1% of 360,000 active; in the data active = fluorescence intensity above about 16000; inconclusive = no clear call, values can overlap the other calls
# BoNT A protease – BoNT/A light chain protease inhibitors, primary screen, biochemical, flow cytometry, MLPCN library. Botulinum neurotoxin type A light chain protease (Clostridium botulinum A str. ATCC 3502). multiplex microsphere protease substrate cleavage. inhibition, % at 10 µM. 0.17% of 360,000 active. AID 588499, 2011
# BoNT-F LC inh – BoNT/F light chain protease inhibitors, primary screen, biochemical, flow cytometry, MLPCN library; Botulinum neurotoxin type F light chain protease (Clostridium botulinum); Multiplex microsphere protease cleavage assay; inhibition, % at 10 µM; 0.22% of 360,000 active; AID 588497, 2011; in the data active = inhibition above about 35%, passing the limit was not always enough; inconclusive = no clear call, values can overlap the other calls
# FBA Mtb inh – Mtb FBA enzyme inhibitors, primary screen, biochemical, fluorescence, strain H37Rv. Fructose-bisphosphate aldolase (Mycobacterium tuberculosis (strain ATCC 25618 / H37Rv)), …. purified M. tuberculosis FBA, fluorescence read-out. inhibition, % at 1 µM. 2.3% of 360,000 active; in the data active = inhibition above about 27%
# Target sequence (P9WQA3 whole entry, looked up): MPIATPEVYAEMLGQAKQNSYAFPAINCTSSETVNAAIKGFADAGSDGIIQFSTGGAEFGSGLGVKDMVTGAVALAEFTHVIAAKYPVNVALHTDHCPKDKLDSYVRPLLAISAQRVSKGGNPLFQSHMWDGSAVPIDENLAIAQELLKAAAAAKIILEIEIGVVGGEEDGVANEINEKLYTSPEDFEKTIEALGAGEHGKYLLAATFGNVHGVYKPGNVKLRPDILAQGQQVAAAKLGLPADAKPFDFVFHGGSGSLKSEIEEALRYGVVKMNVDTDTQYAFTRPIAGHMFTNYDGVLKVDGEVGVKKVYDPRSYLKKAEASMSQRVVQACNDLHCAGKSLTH
# GDH-TPI counter-1 – GDH-TPI coupling enzyme inhibitors, primary screen, artefact control for M. tuberculosis FBA inhibitor project, biochemical, absorbance, full deck. GDH-TPI coupled enzyme counterscreen, NADH absorbance. inhibition, % at 4.8 µM. 1.2% of 360,000 active. AID 588335, 2011; in the data active = inhibition above about 30%
# Mtb FBA inh conf – M. tuberculosis aldolase blockers, biochemical, fluorescence, strain H37Rv, confirmation; purified M. tuberculosis FBA, fluorescence read-out; shares compounds with FBA Mtb inh; 78% of 5,600 active; inhibition, % at 1 µM; in the data active = inhibition above about 27%
# GDH-TPI counter-2 – GDH-TPI coupling enzyme inhibitors, artefact control for M. tuberculosis FBA inhibitor project, biochemical, fluorescence, high throughput; 81% of 5,600 active; shares compounds with FBA Mtb inh; GDH-TPI coupled enzyme counterscreen; inhibition, % at 1 µM; in the data active = inhibition above about 10%
# GDH-TPI dose – GDH-TPI coupling enzyme inhibitors, dose response, artefact control for M. tuberculosis FBA inhibitor project, biochemical, fluorescence, IC50 | shares compounds with FBA Mtb inh | GDH-TPI coupled enzyme assay, artifact counterscreen | IC50, µM | 79% of 170 active | AID 652145, 2013; call rule not given here
# A number is an active result; - = inactive; ? = inconclusive; . = not tested or not shown; + = active, no number. Shown are actives, neighbours in structure and some others; about 6.6% of the full set was active somewhere. Rule as the data show it, unless noted: active = inhibition above about 30%; inconclusive = no clear call, values can overlap the other calls; inactive = below that.
SMILES,Anthrax LF inh2,Autofluor counter,BoNT A protease,BoNT-F LC inh,FBA Mtb inh,GDH-TPI counter-1,Mtb FBA inh conf,GDH-TPI counter-2,others
O=C(Nc1ccccc1C(F)(F)F)c1cc2ncc(CCCl)cn2n1,-,-,-,-,-,-,.,.,
O=C(NCCCc1ccccc1)c1cncc(Br)c1,-,-,-,-,-,-,.,.,
CC(Oc1ccc2ccc(=O)oc2c1)C(=O)NCC1CCC(C(=O)O)CC1 (centres undefined),-,-,-,-,-,-,.,.,
CCOc1ccc(NC(=O)Nc2cc(-c3ccccc3)sc2C(=O)OC)cc1,-,-,-,-,-,-,.,.,
O=S(=O)(Nc1ncccn1)c1ccc(Cl)cc1,.,.,.,.,-,-,.,.,
CN(C)CCNC(=O)c1ccc2c(c1)N(Cc1ccc(F)cc1)CCS2,-,-,-,-,86.7,-,-,-,
COc1ccc2cc(C(=O)C3CCCN(C(=O)CCc4ccccn4)C3)ccc2c1 (centres undefined),-,-,-,-,96,-,94,62,
Cn1c(=O)c2cc(NC(=O)CCc3ccc4c(c3)OCO4)ccc2n1Cc1ccc(F)cc1,-,-,-,-,85.1,-,47.7,21.0,
CCCOc1ccc2[nH]cc(C(=O)O)c(=O)c2c1,-,-,-,-,-,-,.,.,
C/C(=N\NC(=O)c1ccncc1)c1c(O)n(Cc2ccccc2)c(=O)[nH]c1=O,-,-,-,?,-,-,.,.,
C[C@]12c3[nH]c4cc(-c5ccco5)ccc4c3CCN1C(=O)[C@@H](CC(=O)NCCC1=CCCCC1)C[C@@H]2C(=O)N1CCCCC1,-,-,-,-,-,-,.,.,
COc1ccc(C2N(c3ccccc3)CCN2c2ccccc2)cc1O,-,-,-,-,-,-,.,.,
C(=N\Nc1nc2ccccc2[nH]1)/c1cccs1,-,-,-,-,-,-,.,.,
Cc1ccc(C)c(C2NC(=O)c3ccccc3N2)c1 (centres undefined),-,-,-,-,63,-,93,72,
CCOC(=O)N1CCN(C(=O)C2CCN(Cc3ccc(O)c(OCC)c3)CC2)CC1,-,-,-,-,-,-,.,.,
CC1CCCCN1C(=S)Nc1ccc2nc3n(c(=O)c2c1)CCCCC3 (centres undefined),-,-,-,-,29.9,-,44.8,38.8,
Cc1ccc(O)c(C=Nc2ccc3[nH]ncc3c2)c1,-,-,-,-,42,-,118,83,
CCC(C)(C)n1nnnc1C(c1cc2cc3c(cc2[nH]c1=O)OCO3)N1CCN(C)CC1 (centres undefined),-,-,-,-,59.3,-,32.4,28.3,
COc1ccc(/C=C/C(=O)NCC(=O)N2CCC(N(C)CCN3CCOCC3)CC2)cc1OC,-,-,-,-,-,-,.,.,
Cc1c(Cc2ccccc2)c(=O)oc2c(C)c(OCc3nn[nH]n3)ccc12,-,-,-,-,66,-,+,+,
c1ccc(CSc2ccc(-c3cccnc3)nn2)nc1,-,-,-,-,-,-,.,.,
O=C(c1cccnc1)N1CCC(Oc2ccc(C(=O)N3CCCC(O)C3)cc2)CC1 (centres undefined),-,-,-,-,28,-,58,30,
C#CCNC(=O)C[C@@H]1C[C@@]2(C(=O)OCC)CCCC=C2N(Cc2ccc3c(c2)OCO3)C1=O,-,-,-,-,.,.,.,.,
C=CCc1cc(OC)ccc1OCCCCn1cncn1,-,-,-,?,-,-,.,.,
COc1cccc2c3c(c(C)nc12)CC(C)O3 (centres undefined),-,-,-,-,39.6,-,106.3,75.0,
SMILES,Anthrax LF inh2,Autofluor counter,BoNT A protease,BoNT-F LC inh,FBA Mtb inh,GDH-TPI counter-1,Mtb FBA inh conf,GDH-TPI counter-2,others
CCOC(=O)C1CCN(C(=O)c2cc3c(=O)n4cccc(C)c4nc3s2)CC1,-,-,-,-,100,-,+,166,
COC(=O)c1ccccc1S(=O)(=O)NNC(=O)Nc1ccccc1,-,-,-,-,-,-,.,.,
OC[C@@H]1[C@@H](c2ccc(F)cc2)C(c2cccc(Cl)c2)=NN1c1ccccc1,-,-,-,-,42,-,41,36,
CCOc1cc(C2C3=C(CCCC3=O)N(CCC(=O)O)C3=C2C(=O)CCC3)ccc1OS(=O)(=O)c1ccc(C)cc1,-,-,-,-,79,-,83,72,
NS(=O)(=O)c1ccc(CCNC(=O)c2coc3ccccc3c2=O)cc1,-,-,-,-,28,-,155,99,
Cc1nc2sc3c(O)cc(=O)[nH]c3c2c(C)c1C,-,-,-,-,33,-,73,69,
CCC1OC2(C)OC(=N)C1(C#N)C(C#N)(C#N)C2c1ccccc1 (centres undefined),-,-,-,-,56,-,-,-,GDH-TPI dose=3.3
CN(C)S(=O)(=O)c1ccc(NC(=O)CN2CCOCC2)cc1,-,-,-,-,-,-,.,.,
Cc1cccn2c(=O)c3cc(C(=O)N4CCCCC4)sc3nc12,-,-,-,-,64,31,122,83,
CCN1C(=O)/C(=C/c2ccc(OC)c(OC)c2)N=C1SCC(=O)NCc1ccco1,-,-,-,-,-,-,.,.,
Nc1nc(N)nc(-c2ccccc2)n1,-,-,-,-,-,-,.,.,
COc1ccc2c(C)c(CC(=O)N3CCN(C(=O)C4COc5ccccc5O4)CC3)c(=O)oc2c1C (centres undefined),-,-,-,-,78,-,162,131,
CC(C)[C@H](NC(=O)c1ccco1)C(=O)NC12CC3CC(CC(C3)C1)C2,-,-,-,-,-,-,.,.,
Clc1ccc(SCc2cn3ccccc3n2)cc1,-,-,-,-,61,-,+,+,
COc1ccc([C@@H]2C[C@H]3[C@@H](CN2S(=O)(=O)c2ccccc2)C(=O)C[C@@H](c2ccc(C)cc2)N3S(=O)(=O)c2ccc(C)cc2)cc1,-,-,-,-,-,-,.,.,
CCCCCCSc1cc(-c2nc3ccc(C)cn3c2NCCCC)ccc1OC,-,-,-,-,28,-,139,107,
O=C(/C=C\c1ccc2c(c1)OCO2)Nc1c2c(nn1-c1ccc(Cl)cc1)CSC2,-,-,-,-,-,-,.,.,
CCCCn1c(=O)[nH]c(=O)c2c(C(=O)OCC)cc(-c3cccs3)nc21,-,-,-,-,69,-,-,-,GDH-TPI dose=1.3
COC(=O)c1ccc(CNC(=O)COC(=O)C23CC4CC(CC(C4)C2)C3)cc1,-,-,-,-,-,-,.,.,
